Laboratory results published in ChEMBL document CHEMBL1157539, “Thousands of chemical starting points for antimalarial lead identification” (Nature, 2010).

system: Plasmodium falciparum; test: GSK_TCMDC: Inhibition of Plasmodium falciparum 3D7 in whole red blood cells, using parasite LDH activity as an index of growth. Test compounds present at 2uM; assay type: functional

**Q.** `CCOC(=O)c1ccc(NC(=O)Nc2cccc(-c3ccc(-c4nc5cc(C(F)(F)F)ccc5[nH]4)cc3)c2)cc1` was tested. Which Inhibition did it give?
**A.** Its Inhibition is 100%.

**Q.** Which Inhibition does the source give for `Cc1cc(NC(=O)Nc2ccc3nccc(N4CCN(C)CC4)c3c2)ccc1Br` here?
**A.** The Inhibition was 100%.

**Q.** How did the Inhibition turn out when `Clc1ccc(Nc2nc(-c3ccccn3)cs2)nc1` was run?
**A.** The Inhibition was 95%.

**Q.** `Cc1cc(C2CCN(CCCCNC(=O)c3ccc(NC(=O)c4ccc(Cl)cc4)cc3)CC2)c(C)cc1OCCN(C)C` was tested. Which Inhibition did it give?
**A.** The Inhibition was 100%.

**Q.** For `CCc1sc(-c2cc(Cl)ccc2OC)nc1C(=O)NCCN1CCCCC1.O=C(O)C(F)(F)F`, which Inhibition is on record?
**A.** The Inhibition was 100%.

**Q.** For `Nc1ncc(-c2cccc(OCc3ccccc3)c2)cc1-c1nnc2ccc(Cl)nn12`, which Inhibition is on record?
**A.** The Inhibition was 94%.

**Q.** `O=C(/C=C/c1ccc(Cl)c(Cl)c1)N1CCCC(CCCN2CCC(c3c[nH]c4ccccc34)CC2)C1` (centres undefined) was tested. Which Inhibition did it give?
**A.** The Inhibition was 89%.

**Q.** How did the Inhibition turn out when `COc1ccc2nccc([C@@H](O)CN3CCC(NCc4cc5cccnc5[nH]4)CC3)c2n1.O=C(O)C(=O)O` was run?
**A.** The Inhibition was 90%.

**Q.** Which Inhibition does the source give for `Cc1cc(F)ccc1Nc1nc(N(C)c2ccccc2)c2cc(OCCCN(C)C)ccc2n1` here?
**A.** The Inhibition was 100%.

**Q.** With `CC1CN(c2cnn(Cc3cccc(NC(=O)Nc4ccc(F)cc4[N+](=O)[O-])c3)c(=O)c2Cl)CC(C)N1.O=C(O)C(F)(F)F` (centres undefined) as the molecule, how does the Inhibition read?
**A.** Its Inhibition is 91%.

**Q.** With `CC(CNC1CCN(CCn2c(=O)ccc3ccc(F)cc32)CC1)c1ccccc1` (centres undefined) as the molecule, how does the Inhibition read?
**A.** The Inhibition was 85%.

**Q.** How did the Inhibition turn out when `COc1ccc(OCCn2cc(C(=O)c3ccco3)c3ccccc32)cc1` was run?
**A.** Its Inhibition is 98%.

**Q.** How did the Inhibition turn out when `Cc1ccc2[nH]c([N-]C#N)nc2c1.[Na+]` was run?
**A.** Its Inhibition is 96%.

**Q.** Which Inhibition does the source give for `Cc1ccc(NS(=O)(=O)c2ccc(-c3ccccc3)cc2)c(Cn2cnc(N3CCCNCC3)cc2=O)c1.O=C(O)C(F)(F)F` here?
**A.** The Inhibition was 87%.
